Screening results (PubChem)
In the library only some 2.7% were active in any assay of this set; here they are far more common.
PAFAH1B3 FP inh – PAFAH1B3 enzyme inhibitors, primary screen, biochemical, fluorescence polarization, human; Platelet-activating factor acetylhydrolase IB subunit alpha1 (Homo sapiens), Q15102; recombinant PAFAH1B3, FP-rhodamine probe; inhibition, % at 3.39 µM; 340,000 tested, 0.28% active; AID 492972, 2010;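 active means inhibition above the screen-wide average of all tested compounds plus 3 SD, cut at about 25% in these data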;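 further: 0% = enzyme with DMSO only and 100% = wells lacking PAFAH1B3 protein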
Target sequence (Q15102 whole entry, looked up): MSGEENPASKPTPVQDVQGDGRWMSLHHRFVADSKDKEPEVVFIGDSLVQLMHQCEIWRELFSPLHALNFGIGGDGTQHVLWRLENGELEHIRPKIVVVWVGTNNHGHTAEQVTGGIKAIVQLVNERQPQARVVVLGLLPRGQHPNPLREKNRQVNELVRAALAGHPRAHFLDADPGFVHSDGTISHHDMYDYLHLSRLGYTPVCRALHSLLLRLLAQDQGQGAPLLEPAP
pPAFAH FP inh – pPAFAH enzyme inhibitors, primary screen, biochemical, fluorescence polarization, human; AID 463082, 2010; recombinant pPAFAH, FP-rhodamine probe fluorescence polarization; 330,000 tested, 1.5% active; Platelet-activating factor acetylhydrolase (Homo sapiens), Q13093; inhibition, % at 3.39 µM;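 active means inhibition above the mean inhibition across the screen plus 3 SD, cut at about 25% in these data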;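 further: inhibitors block binding of the rhodamine activity-based probe so polarization drops; 0% = enzyme with DMSO and 100% = wells lacking pPAFAH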
PAFAH1B2 FP inh – PAFAH1B2 enzyme inhibitors, primary screen, biochemical, fluorescence polarization, human | 340,000 tested, 1.2% active | Platelet-activating factor acetylhydrolase IB subunit alpha2 (Homo sapiens), P68402 | inhibition, % at 3.39 µM | AID 492953, 2010 | recombinant PAFAH1B2, FP-rhodamine activity probe;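 active means inhibition above the mean of all tested compounds plus 3 SD, cut at about 24% in these data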;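 further: 0% = enzyme with DMSO and 100% = wells lacking PAFAH1B2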
Target sequence (P68402 whole entry, looked up): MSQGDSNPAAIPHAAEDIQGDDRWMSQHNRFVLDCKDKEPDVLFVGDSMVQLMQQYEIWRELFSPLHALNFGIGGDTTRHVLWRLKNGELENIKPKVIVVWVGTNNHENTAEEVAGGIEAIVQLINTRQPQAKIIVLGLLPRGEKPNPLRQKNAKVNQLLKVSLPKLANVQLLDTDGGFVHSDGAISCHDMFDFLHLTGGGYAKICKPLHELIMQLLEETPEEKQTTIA
PAFAH2 FP inh – PAFAH2 enzyme inhibitors, primary screen, biochemical, fluorescence polarization, human; recombinant PAFAH2, FP-rhodamine activity probe; Platelet-activating factor acetylhydrolase 2, cytoplasmic (Homo sapiens), Q99487; inhibition, % at 3.39 µM; 340,000 tested, 0.99% active; AID 492956, 2010;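 active means inhibition above the mean over all tested compounds plus 3 SD, cut at about 30% in these data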;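 further: inhibitors block probe labeling of enzyme so polarization drops; 0% = enzyme with DMSO and 100% = wells lacking PAFAH2 protein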
TCR-CD3 inh – inhibitors of human TCR-CD3 interaction, primary screen, biochemical, fluorescence, TAMRA-labeled TCR probe. T-cell receptor (TCR). AID 651800, 2012. inhibition, % at 9.4 µM. 360,000 tested, 0.37% active; in the data active means inhibition above about 19%;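 further: recombinant mutant TCR 2C K166C tagged with TAMRA read by polarization; 0% = receptor in buffer alone and 100% = receptor with positive control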
PAFAH2 confirm – PAFAH2 enzyme inhibitors, confirmation, biochemical, fluorescence polarization, human | inhibition, % at 3.39 µM | recombinant PAFAH2, FP-rhodamine activity probe | shares compounds with PAFAH2 FP inh | AID 493030, 2011 | 2,300 tested, 65% active;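 active means mean inhibition over three repeats above a set limit taken from the earlier primary screen, cut at about 30% in these data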;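 further: inhibitor blocks binding of rhodamine activity probe so polarization falls; 0% = enzyme with DMSO and 100% = wells lacking PAFAH2 protein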
* = called active by the depositor; nt = no result shown.

SMILES	PAFAH1B3 FP inh	pPAFAH FP inh	PAFAH1B2 FP inh	PAFAH2 FP inh	TCR-CD3 inh	PAFAH2 confirm
CCOc1ccc(C(=O)Nc2ccc(N3CCN(C(C)=O)CC3)cc2)cc1[N+](=O)[O-]	11	11	0	6	-5	nt
Cc1cccc(NC(=O)COC(=O)CC2CCCC2)c1C	-3	nt	5	52*	7	38*
Cc1cc(C)cc(C(=O)NC(CC(N)=O)c2ccc(NCCN3CCCC3)c([N+](=O)[O-])c2)c1 (stereo unspecified)	10	-9	0	1	3	nt
COc1ccccc1NC(=O)c1ccc(NC(=O)COC(=O)C2CCCO2)cc1 (stereo unspecified)	-3	nt	0	-1	nt	nt
NS(=O)(=O)c1cccc(NC(=O)c2ccccc2NS(=O)(=O)c2ccc(F)cc2)c1	-1	9	5	42*	1	47*
Cc1ccc(OCc2nnc(NC(=O)c3ccco3)s2)c(C)c1	-4	9	7	11	4	nt
COc1ccccc1NC(=O)COC(=O)/C=C/c1cccs1	8	-4	4	31*	0	23
Cc1cc(NC(=O)COC(=O)CC2CCCC2)c([N+](=O)[O-])cc1C	5	22	4	56*	0	21
O=C(O)c1ccccc1NSc1ccccc1[N+](=O)[O-]	6	13	4	37*	2	26
COc1ccc(C(=O)OCn2nnc3ccccc3c2=O)cc1OC	5	3	-5	36*	-2	46*
CCSc1nnc(NC(=O)CSc2c(Cl)cccc2Cl)s1	2	13	7	50*	0	42*
CCC(=O)OCn1nnc2ccccc2c1=O	-1	-1	8	1	-1	nt
C=CCNC(=O)c1onc(CSc2ccccc2CC)c1C(=O)O	3	3	11	49*	7	36*
Cc1ccc(NC(=O)COC(=O)c2ccc3c(c2)OCCO3)cc1S(=O)(=O)N1CCOCC1	4	9	-2	81*	8	74*
O=c1oc(-c2ccc(Br)o2)nc2ccccc12	10	-6	3	60*	4	65*
O=C1c2cc(Cl)ccc2-c2c(O)cc(Cl)cc21	6	nt	2	-3	0	nt
CC(=O)c1ccc(N2CCN(C(=O)c3ccccc3SCC(=O)NCc3ccco3)CC2)c(F)c1	1	nt	-1	-1	3	nt
COCCN(C(=O)Cn1c(C(F)(F)F)nc2ccccc21)c1c(N)n(Cc2ccccc2)c(=O)[nH]c1=O	12	-2	0	-6	3	nt
CC(C)C(=O)N(c1ccc2oc(=O)sc2c1)S(=O)(=O)c1cccs1	9	8	1	44*	5	42*
O=C(CCC1CCCC1)NNC(=O)COc1ccc(Br)cc1	11	5	19	35*	3	23
Cc1cccc(C)c1NC(=O)COC(=O)c1ccc(N2CCCC2)c([N+](=O)[O-])c1	-3	13	-1	63*	-10	59*
COc1cccc(/C=C/C(=O)OCC(=O)Nc2cccc(S(=O)(=O)N3CCCCC3)c2)c1OC	-1	4	-1	39*	1	55*
Cc1ccsc1C(=O)OCc1nnc(-c2ccccc2)o1	2	11	2	51*	-4	29
CC(C)(C)NC(=O)COC(=O)c1ccc(O)cc1	1	4	0	64*	5	53*
O=C(O)C(Cc1ccccc1)N1C(=O)/C(=C/c2cccs2)SC1=S (stereo unspecified)	nt	nt	nt	nt	7	nt
SMILES	PAFAH1B3 FP inh	pPAFAH FP inh	PAFAH1B2 FP inh	PAFAH2 FP inh	TCR-CD3 inh	PAFAH2 confirm
Cc1ccc(NC(=O)c2cc3ccccc3cc2O)cc1	5	12	5	3	8	nt
O=C(N/N=C/C1=C(N2CCOCC2)C(=C\c2ccccc2)/CC1)Nc1ccccc1	4	2	1	-4	-4	nt
CN(Cc1ccco1)C(=O)c1cc2c(s1)-c1ccc(Cl)cc1S(=O)(=O)C2	3	2	-1	51*	2	-10
O=c1[nH]c(Cc2cccs2)nc2ccccc12	1	4	1	-3	-4	nt
COCCNC(=O)COC(=O)c1ccc(OCC(=O)Nc2ccccc2OC)c(OC)c1	12	1	3	32*	6	19
Cc1ccccc1NS(=O)(=O)c1ccc2oc(=O)ccc2c1	8	12	-1	1	5	nt
O=C(C(=O)N1CCN(S(=O)(=O)c2ccc(OC(F)(F)F)cc2)CC1)c1cccc(C(F)(F)F)c1	nt	nt	nt	nt	4	nt
CCOc1ccc(C(=O)OCC(=O)NCC2CCCO2)cc1 (stereo unspecified)	7	3	5	48*	-2	28
CC(C)(C)NC(=O)NC(=O)COC(=O)c1cccc(OC(F)F)c1	1	6	5	9	8	nt
O=C(Nc1cccnc1)C1Cc2c(-c3ccccc3Oc3ccccc3)ccnc2O1 (stereo unspecified)	nt	nt	nt	nt	-5	nt
CCOc1ccc(S(=O)(=O)/N=C(/Nc2ccc(OC)cc2)c2ccccc2)cc1	8	7	0	52*	-8	41*
CC(C)(C)c1ccc(C#C[C@@H]2C=C[C@@H](O)[C@@H](CO)O2)cc1	nt	nt	nt	nt	-4	nt
O=C(COC(=O)c1ccc(O)cc1)NCC1COc2ccccc2O1 (stereo unspecified)	4	3	-3	32*	4	27
CCc1ccc(-c2csc3ncn(CC(=O)NCc4ccco4)c(=O)c23)cc1	0	7	2	-1	7	nt
O=C(Nc1cc(S(=O)(=O)N2CCCC2)ccc1Cl)C1=COCCO1	2	8	4	-5	8	nt
COc1ccc(CC(=O)NC(C)CCc2ccccc2)cc1OC (stereo unspecified)	14	5	1	-6	-5	nt
Cc1onc(-c2ccccc2Cl)c1C(=O)NNC(=O)c1ccc(F)cc1	-4	-4	-4	-2	-1	nt
CCCCn1c(/C=C/c2ccco2)nc2ccccc21	0	16	-1	4	0	nt
Cc1oc(C)c2c(=O)ccc3c(c12)OC(N)=C(C#N)C3c1ccccc1 (stereo unspecified)	8	13	2	9	-9	nt
